The list is not random: actives were taken first. Their share in the collection is about 2.4%.
ANO1 block: inhibitors of mouse TMEM16A calcium-activated chloride channel. normalized B-score (activity score, 25-100; higher = stronger inhibition) at 10 µM. hit rate 1.2% among 310,000. AID 588511. Q8BHY3. HEK293 TMEM16A/YFP iodide influx fluorescence, ionomycin;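 active = ratio plate-corrected score three or more library SD toward inhibition, starting fluorescence score within five deviations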;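 note: score derived from kinetic fluorescence span divided by baseline fluorescence per well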
TMEM16A act: activates or potentiates the mouse TMEM16A chloride channel; hit rate 0.3% among 340,000; AID 623877; HEK293 TMEM16A/YFP-H148Q/I152L, iodide quench fluorescence; stronger effect = lower value; B-score at 10 µM; Q8BHY3;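 active = fluorescence-ratio B-score plate-corrected deviation score at least 3 library SD below zero, with starting fluorescence score within 5 deviations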;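 note: channel opened by trigger with iodide after compound preincubation; score built on the fluorescence ratio of max minus min over baseline; more negative score means more quench and so TMEM16A activation or potentiation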
TLR4-MyD88 BLA: blocks binding of human TLR4 to MyD88 | HeLa CL3-4 TLR4/MyD88 BLA complementation, FRET ratio | inhibition, % at 8.4 µM | hit rate 0.18% among 200,000; in the data active = inhibition above about 25%;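 note: 0% = vehicle and 100% = reference inhibitor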
TLR9-MyD88 block: blocks human TLR9 binding to MyD88 | Q9NR96+Q99836 | CHO BLA complementation TLR9-MyD88, CCF4 FRET ratio | inhibition, % at 4.98 µM | hit rate 0.21% among 340,000 | AID 504734;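 active = inhibition above the mean over all tested compounds plus 3 SD, cut at about 21% in these data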;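 note: 0% = DMSO only wells and 100% = clavulanate BLA inhibitor control wells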
Target sequence (Q99836 whole entry, looked up): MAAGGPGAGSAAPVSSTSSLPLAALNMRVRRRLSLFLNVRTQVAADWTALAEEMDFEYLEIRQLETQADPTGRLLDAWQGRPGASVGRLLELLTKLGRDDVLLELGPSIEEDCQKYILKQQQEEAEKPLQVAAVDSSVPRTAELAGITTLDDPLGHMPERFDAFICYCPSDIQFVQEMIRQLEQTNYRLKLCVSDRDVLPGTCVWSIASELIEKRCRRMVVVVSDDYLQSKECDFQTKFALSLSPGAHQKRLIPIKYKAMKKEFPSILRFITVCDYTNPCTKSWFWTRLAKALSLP
Target sequence (Q9NR96 whole entry, looked up): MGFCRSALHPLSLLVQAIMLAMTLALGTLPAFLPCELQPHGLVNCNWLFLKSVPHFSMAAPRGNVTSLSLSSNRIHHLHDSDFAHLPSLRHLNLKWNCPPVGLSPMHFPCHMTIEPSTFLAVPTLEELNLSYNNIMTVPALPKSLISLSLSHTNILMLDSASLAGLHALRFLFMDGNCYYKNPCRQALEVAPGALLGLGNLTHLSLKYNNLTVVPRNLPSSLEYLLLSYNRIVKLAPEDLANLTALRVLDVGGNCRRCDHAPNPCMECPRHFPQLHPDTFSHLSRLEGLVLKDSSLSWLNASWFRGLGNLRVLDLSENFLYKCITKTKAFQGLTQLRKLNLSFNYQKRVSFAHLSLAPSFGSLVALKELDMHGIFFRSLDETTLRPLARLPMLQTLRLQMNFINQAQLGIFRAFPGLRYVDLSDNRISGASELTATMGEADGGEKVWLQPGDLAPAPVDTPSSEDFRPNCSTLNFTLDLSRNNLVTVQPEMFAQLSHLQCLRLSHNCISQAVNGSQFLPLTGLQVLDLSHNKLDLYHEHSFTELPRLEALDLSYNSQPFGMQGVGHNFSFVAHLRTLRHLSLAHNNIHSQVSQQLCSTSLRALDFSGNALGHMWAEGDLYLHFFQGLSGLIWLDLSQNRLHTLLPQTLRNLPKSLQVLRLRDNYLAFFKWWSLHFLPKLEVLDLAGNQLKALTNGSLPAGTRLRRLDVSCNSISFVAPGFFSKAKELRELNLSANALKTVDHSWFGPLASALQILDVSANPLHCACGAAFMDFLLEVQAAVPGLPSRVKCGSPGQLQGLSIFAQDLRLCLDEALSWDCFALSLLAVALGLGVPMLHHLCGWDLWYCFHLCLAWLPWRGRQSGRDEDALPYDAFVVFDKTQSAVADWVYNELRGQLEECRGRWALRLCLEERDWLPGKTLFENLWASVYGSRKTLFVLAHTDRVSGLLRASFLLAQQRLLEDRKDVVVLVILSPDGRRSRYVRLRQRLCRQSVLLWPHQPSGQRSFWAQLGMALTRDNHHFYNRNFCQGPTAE
m5-HT2A agonist: agonists of mouse serotonin 5-HT2A receptor (HTR2A). CHO-K1 mHTR2A beta-arrestin complementation, luminescence; percent of 30 µM serotonin response. hit rate 0.66% among 360,000. activation, % at 7.6 µM;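 active = activation above a run cutoff, the mean activation of all tested compounds plus 3 SD, cut at about 14% in these data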;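 note: 0% = plate median of compound wells and 100% = 30 µM serotonin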
NOD2 RIPK2 PPI: NOD2-RIPK2 protein interaction inhibition | inhibition, % at 4.98 µM | hit rate 0.38% among 360,000 | CHO BLA complementation NOD2-RIPK2, CCF4 ratio | O43353; in the data active = inhibition above about 21%;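 note: 0% = vehicle only and 100% = reference blocker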
* = called active by the depositor; i = inactive; / = not tested or not shown.

SMILES	ANO1 block	TMEM16A act	TLR4-MyD88 BLA	TLR9-MyD88 block	m5-HT2A agonist	NOD2 RIPK2 PPI
CCCC(=O)OCCNc1cc(SCc2ccco2)c2nonc2c1[N+](=O)[O-]	i	i	1	6	-3	1
COc1ccc(-n2c(C)ccc2-c2ccccc2)cn1	i	-4.8*	/	-3	3	4
Cc1ccc(OCCN2CCN(c3nc(NCc4ccco4)c4ccccc4n3)CC2)cc1	i	i	8	1	-7	-6
Cn1c(=O)oc2cc(C(=O)c3ccccc3)ccc21	i	i	1	-1	-1	11
CCOc1cc2c(cc1O)C(=NOC)CC1C2CCC2(C)C(O)CCC12 (configuration not stated)	/	-6.6*	/	-10	13	11
O=CNC(n1cnc2c(N3CCOCC3)ncnc21)C(Cl)(Cl)Cl (configuration not stated)	i	-7.2*	/	-2	-5	0
Cc1cccc(N2C(=O)c3cccc(Oc4ccc(Cl)cc4)c3C2=O)c1	i	-7.3*	-2	-2	2	-2
CN(C)N=Nc1ccc(S(N)(=O)=O)cc1	i	i	-3	-13	1	2
N#C/C(=N\Nc1ccc(Cl)cc1)C(N)=S	100*	i	/	-3	8	-8
CCCc1cc(-c2[nH]ncc2-c2ccc3c(c2)OCCCO3)c(O)cc1O	25*	i	8	-2	-3	7
COc1ccc(/C=N/Nc2nc(=O)[nH]nc2C)cc1OC	i	i	/	-4	-3	3
O=S(=O)(NC1CCCCC1N1CCN(c2ccccc2F)CC1)c1ccc(Cl)cc1 (configuration not stated)	i	-40*	/	-5	-10	-10
Cc1cc2oc3ccc(NCCCN4CCOCC4)cc3c(=O)c2cc1C	i	i	/	-2	-7	2
CCc1nn(CC(=O)NCCCN2CCc3ccccc3C2)c(=O)c2cc3sccc3n12	100*	i	-12	4	-3	-4
COc1ccc(-c2csc(NC(C)c3nc4cc(C(F)(F)F)ccc4n3CCOCCO)n2)cc1 (configuration not stated)	25*	i	/	-5	1	2
COc1ccccc1Cc1c(-c2ccccc2)nc2c(C)cc(Br)cn12	/	/	/	/	1	0
CCCOc1ncnc2c1[nH]c1ccccc12	i	i	-16	-5	3	-1
CS(=O)(=O)N(CC(=O)N1CCCC1)c1cccc(Cl)c1	i	i	17	2	1	2
COc1ccc(-c2nc3ccccc3n2Cc2ccccc2)cc1	i	i	10	-13	0	-5
CC(C)CN(CC(C)C)C(=O)Cc1coc2ccc3ccccc3c12	25*	i	-10	-4	-4	4
Cc1ccnc2nc(C(=O)Nc3ccc(N4CCOCC4)cc3)nn12	i	-11*	6	3	5	-6
CCOc1ncccc1C(=O)N1CCN(C(c2ccccc2)c2ccccc2)CC1	i	i	-6	-15	-3	-1
FC(F)(F)c1ccncc1-c1nnnn1-c1ccc(Cl)cc1	i	i	/	1	3	-1
COc1cccc(OCCSc2nc(N)cc(N)n2)c1	25*	i	-4	7	-8	-3
COC1=C/C(=C/c2c(N)n3nc(CC(=O)N4CCCC4)sc3nc2=O)C=CC1=O	i	-5.7*	/	9	0	0
CCc1ccc(-c2cc(C)no2)cc1S(=O)(=O)N1CCN(c2cccc(C)c2C)CC1	i	i	/	13	14	-9
CC(C)(C)OC(=O)N[C@@H](Cc1ccccc1)c1nnc(SCC(N)=O)o1	i	i	/	-16	1	-4
COc1ccccc1N=c1oc2c(OC)cccc2cc1C(=O)NCc1ccco1	25*	i	6	2	0	1
COc1ccc2[nH]c3c(c2c1)CCN1C(=O)C(CC(=O)NCCN2CCOCC2)C[C@H](C(=O)N(C(C)C)C(C)C)[C@@]31C (some centres not stated)	/	/	/	-2	0	0
CC(C)(C)NC(=O)C(c1ccncc1)n1c(=O)c(-c2ccccc2)nc2ccccc21 (configuration not stated)	/	/	/	/	5	-5
